# Reference: PubChem BioAssay
# Several values for one entry are separate records, joined by “and”; a condition that tells them apart may be missing. Equal entries are not always repeated. Activity calls are given as the source filed them.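 How the source made its calls, unless noted: active means thallium flux through the channel raised or lowered by more than 3 SD from vehicle-only wells, actives on both sides; inactive means the rest.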
# Experiments:
# [1] = Cy5 fluorescence interference with SSB-bound oligo, artefact control for HCV NS3 helicase inhibitor project, biochemical, NIH Clinical Collection, E. coli SSB (AID 743268; call rule not given here)
# [2] = system: Hepatitis C virus NS3 helicase; assay: HCV NS3 helicase inhibitors, primary screen, biochemical, fluorescence polarization, NIH Clinical Collection (AID 743270; call rule not given here); details: NS3 helicase binding to Cy5-dT15 DNA, stronger effect = higher value, concentration not given here
# [3] = biological target: Single-stranded DNA-binding protein (Escherichia coli (strain K12)) (UniProt P0AGE0); assay: E. coli SSB displacement from DNA, counter-screen for HCV NS3 helicase inhibitor project, biochemical, fluorescence polarization, NIH Clinical Collection (AID 743271; in the data active means inhibition above about 28%); details: stronger effect = higher value, concentration not given here
# [4] = fluorescence interference in NS3h assay format, artefact control for HCV NS3 helicase inhibitor project, biochemical, NIH Clinical Collection (AID 743272; call rule not given here;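 further: HCV NS3 helicase with a Cy5 labelled single stranded DNA probe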); details: fluorescence interference counterscreen, stronger effect = lower value
# [5] = biological target: 6-phosphogluconate dehydrogenase, decarboxylating (Homo sapiens) (UniProt P52209); assay: 6PGD enzyme inhibitors, primary screen, biochemical, human, recombinant enzyme, NADPH absorbance (AID 1159550;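 active means at least 20% inhibition of 6-phosphogluconate dehydrogenase activity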); details: recombinant 6PGD, NADPH absorbance 341 nm; at 10 µM; stronger effect = higher value
# [6] = modulation of C. elegans fzo-1 (AID 1259413; call rule not given here;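 further: fzo-1 mutant C. elegans worms in liquid wells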); details: C. elegans fzo-1 modulator screen, mean read-out; stronger effect = higher value
# [7] = differential killing of epithelial or mesenchymal cells, primary screen, imaging, PC-3E GFP, TEM4-18 mCherry, co-culture (AID 1345086;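 active means compounds killing one labelled cell type while sparing the other, by normalised counts and ratio limits, not self-fluorescent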;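 on all read-outs here: cells exposed to compound for 72 h before imaging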;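 on red/green cell ratio (normalised): normalised mesenchymal count divided by normalised epithelial count so high means epithelial killing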); details: imaging cell counts, at 1 µM; for red/green cell ratio (normalised): actives lie on both sides, counts scaled to control wells, 1 = unselective
# [8] = sensitizers of A549 cells to miR-34 induction, primary screen, imaging, A549 dox-inducible miR-34, nuclei and caspase counts (AID 1347080;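 active means compounds whose cell count with miR-34 switched on is under 0.7 times the count with it off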); details: A549 miR-34 inducible, Hoechst nuclei count, 48 h
# [9] = survival rescue of mitochondrial mutant cells in low glucose, primary screen, MELAS cybrids, Rieske KO mouse fibroblasts, CellTiter-Glo (AID 1508586;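 active means mean z-score across replicates of 1.96 or higher in either the MELAS or the Rieske mutant cell line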;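 further: z relative to plate mean and SD of compound and empty wells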)
# [10] = biological target: NAD(+) hydrolase SARM1 (Homo sapiens) (UniProt Q6SZW1); assay: SARM1 TIR NADase inhibitors, cell lysate, NAD-Glo luminescence (AID 1508614;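 active means compound whose remaining NAD level is above about 45 nM, limit read from the data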); details: SAM-TIR HEK293T lysate NADase, at 1 µM, stronger effect = higher value
# [11] = biological target: Mitogen-activated protein kinase 7 (Homo sapiens) (UniProt Q13164); assay: ERK5 transactivation activators in reporter cells, primary screen, cell-based, HTS (AID 1508626;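 active means luciferase signal above three times the same-plate solvent-only control wells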;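 further: luciferase driven by Gal4-ERK5 fusion binding five Gal4 sites before minimal TATA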); details: HeLa Gal4-ERK5 transactivation, 18 h, at 5 µM, stronger effect = higher value
# [12] = viability rescue of complex I mutant cybrids, primary screen, cell-based, galactose medium, ATP luminescence (AID 1645843;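 active means z-score of at least 1.8 in each of two replicates, scored against plate mean and spread of sample wells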;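 further: positive z means more ATP and so rescue of galactose-driven cybrid death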); details: complex I mutant cybrid cells, 72 h, stronger effect = higher value
# F380Y = assay: modulators of BK channel variants, profiling panel, selectivity assay, cell-based, U2OS BacMam, thallium flux, beta subunits (AID 1259406); details: at 30 µM;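 further: initial slope of Thallos dye fluorescence rise after thallium is added; log ratio against the mean of 0.3% DMSO vehicle wells on the same plate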
# F380Y/beta2Delta = assay: as above; details: at 30 µM
# [13] = biological target: Calcium-activated potassium channel subunit alpha-1 (Homo sapiens) + Leucine-rich repeat-containing protein 26 (Homo sapiens) (UniProt Q12791+Q2I0M4); assay: as above; details: F380Y/Slo1WT/gamma1, at 30 µM
# R275C = assay: as above; details: at 30 µM
# R275C/beta1 = assay: as above; details: at 30 µM
# R275C/beta2Delta = assay: as above; details: at 30 µM
# [14] = liver-stage malaria parasite growth inhibition, primary screen, cell-based, HepG2, luciferase luminescence, HepG2 viability (AID 624349; in the data active means parasite load remaining mostly below about 12%, no sharp cut-off; inactive means mostly above about 10%;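 further: 100% = mean of DMSO negative control wells on the same plate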); details: P. berghei liver stage in HepG2, luciferase luminescence, concentration not given here; parasite load remaining: stronger effect = lower value; viability: measured here: HepG2 viability without parasites
# [15] = measured here: epithelial PC-3E GFP cell survival
# [16] = measured here: mesenchymal TEM4-18 mCherry cell survival
# [17] = stronger effect = lower value, cell number ratio, induced over uninduced
# [18] = measured here: relative caspase fold change +Dox/-Dox
# [19] = measured here: total cells with miR-34 induction, stronger effect = lower value
# [20] = measured here: total cells without miR-34 induction
# [21] = MELAS cybrid survival, CellTiter-Glo 48 h, stronger effect = higher value
# [22] = Rieske KO mouse fibroblast survival, CellTiter-Glo 72 h
# Chain of NAD(+) hydrolase SARM1 (Homo sapiens) (Q6SZW1 whole entry, looked up, the tested form may be a part): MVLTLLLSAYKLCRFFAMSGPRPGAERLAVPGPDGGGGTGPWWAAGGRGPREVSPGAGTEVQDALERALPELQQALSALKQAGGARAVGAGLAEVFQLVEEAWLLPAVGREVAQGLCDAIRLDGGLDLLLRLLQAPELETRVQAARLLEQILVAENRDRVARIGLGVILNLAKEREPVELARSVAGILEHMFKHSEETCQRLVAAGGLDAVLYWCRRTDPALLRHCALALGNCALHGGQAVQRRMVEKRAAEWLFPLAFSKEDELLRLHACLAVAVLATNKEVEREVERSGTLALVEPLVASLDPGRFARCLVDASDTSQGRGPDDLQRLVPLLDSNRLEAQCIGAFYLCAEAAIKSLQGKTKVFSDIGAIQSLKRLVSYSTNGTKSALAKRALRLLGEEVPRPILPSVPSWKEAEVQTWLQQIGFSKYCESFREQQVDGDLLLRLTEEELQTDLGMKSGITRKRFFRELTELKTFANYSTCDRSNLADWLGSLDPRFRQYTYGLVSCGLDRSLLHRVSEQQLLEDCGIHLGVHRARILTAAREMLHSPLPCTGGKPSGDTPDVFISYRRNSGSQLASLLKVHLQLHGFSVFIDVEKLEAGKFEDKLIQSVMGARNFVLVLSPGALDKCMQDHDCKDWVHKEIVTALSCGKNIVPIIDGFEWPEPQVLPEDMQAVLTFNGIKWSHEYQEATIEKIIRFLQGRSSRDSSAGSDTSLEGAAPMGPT
# Chain of Mitogen-activated protein kinase 7 (Homo sapiens) (Q13164 whole entry, looked up, the tested form may be a part): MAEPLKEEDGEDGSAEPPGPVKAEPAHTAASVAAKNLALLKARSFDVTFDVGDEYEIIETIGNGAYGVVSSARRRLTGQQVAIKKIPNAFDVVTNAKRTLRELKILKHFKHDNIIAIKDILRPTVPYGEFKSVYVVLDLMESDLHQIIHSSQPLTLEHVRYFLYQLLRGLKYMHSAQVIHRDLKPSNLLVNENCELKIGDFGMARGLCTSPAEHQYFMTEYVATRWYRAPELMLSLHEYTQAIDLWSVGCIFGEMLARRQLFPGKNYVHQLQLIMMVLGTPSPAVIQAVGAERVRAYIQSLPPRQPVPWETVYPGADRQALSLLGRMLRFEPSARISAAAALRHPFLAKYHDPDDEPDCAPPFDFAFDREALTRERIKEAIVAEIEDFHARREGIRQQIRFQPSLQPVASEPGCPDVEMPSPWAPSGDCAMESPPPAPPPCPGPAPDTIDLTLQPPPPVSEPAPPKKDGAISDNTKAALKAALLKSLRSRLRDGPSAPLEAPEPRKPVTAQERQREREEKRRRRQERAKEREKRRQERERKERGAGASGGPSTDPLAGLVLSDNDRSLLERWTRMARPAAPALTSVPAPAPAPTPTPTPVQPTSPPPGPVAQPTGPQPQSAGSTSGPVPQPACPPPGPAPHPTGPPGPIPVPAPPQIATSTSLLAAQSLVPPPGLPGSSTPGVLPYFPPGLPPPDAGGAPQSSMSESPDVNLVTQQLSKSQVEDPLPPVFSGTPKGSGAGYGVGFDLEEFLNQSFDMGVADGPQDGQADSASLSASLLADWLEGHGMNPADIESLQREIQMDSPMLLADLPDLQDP
# Chain of Calcium-activated potassium channel subunit alpha-1 (Homo sapiens) + Leucine-rich repeat-containing protein 26 (Homo sapiens) (Q2I0M4 whole entry, looked up, one chain of several): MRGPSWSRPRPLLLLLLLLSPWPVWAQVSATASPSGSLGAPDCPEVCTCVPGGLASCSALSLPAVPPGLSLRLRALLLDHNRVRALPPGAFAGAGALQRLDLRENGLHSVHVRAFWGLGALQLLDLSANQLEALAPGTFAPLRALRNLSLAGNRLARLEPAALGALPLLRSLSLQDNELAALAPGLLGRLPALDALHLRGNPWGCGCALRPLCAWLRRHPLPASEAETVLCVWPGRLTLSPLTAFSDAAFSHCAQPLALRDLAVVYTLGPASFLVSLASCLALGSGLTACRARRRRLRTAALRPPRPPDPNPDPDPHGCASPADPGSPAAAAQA
# Chain of 6-phosphogluconate dehydrogenase, decarboxylating (Homo sapiens) (P52209 whole entry, looked up): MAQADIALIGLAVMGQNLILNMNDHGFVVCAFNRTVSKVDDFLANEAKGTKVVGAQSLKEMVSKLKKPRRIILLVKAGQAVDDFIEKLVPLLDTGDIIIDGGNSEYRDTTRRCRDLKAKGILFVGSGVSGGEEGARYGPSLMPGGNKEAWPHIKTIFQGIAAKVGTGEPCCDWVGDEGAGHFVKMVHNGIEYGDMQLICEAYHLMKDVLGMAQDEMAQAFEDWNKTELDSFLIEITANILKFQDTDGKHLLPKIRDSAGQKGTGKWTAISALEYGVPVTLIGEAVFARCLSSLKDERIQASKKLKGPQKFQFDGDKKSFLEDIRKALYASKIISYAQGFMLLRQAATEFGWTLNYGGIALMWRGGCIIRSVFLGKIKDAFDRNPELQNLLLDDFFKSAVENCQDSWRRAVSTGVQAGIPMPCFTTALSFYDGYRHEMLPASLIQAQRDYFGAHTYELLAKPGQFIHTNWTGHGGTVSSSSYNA
smiles,measurement,setting,value
Nc1ncnc2c1ncn2[C@@H]1O[C@H](CO)[C@@H](O)[C@@H]1O,fluorescence ratio,[1],1 (inactive)
same,inhibition,[2],-4.09% (inactive)
same,inhibition,[3],-1.24% (inactive)
same,fluorescence ratio,[4],1 (inactive)
same,inhibition,[5],-15.7% (inactive)
same,mean signal,[6],237 (inactive)
same,red/green cell ratio (normalised),[7],0.96 (inactive)
same,normalised cell number,[7]; [15],0.99
same,normalised cell number,[7]; [16],0.95
same,fold change,[8]; [17],0.95 (inactive) and 0.835 (inactive) and 0.86 (inactive)
same,fold change,[8]; [18],2.09 and 4.39 and 1.09
same,cell count,[8]; [19],9780 and 10000 and 8360
same,cell count,[8]; [20],10300 and 12000 and 9720
same,z-score,[9]; [21],-2.73 (inactive) and -2.26 (inactive)
same,z-score,[9]; [22],0.559 and 1.92
same,remaining NAD,[10],10 nM (inactive)
same,luciferase signal,[11],160 AU (inactive)
same,z-score,[12],-1.35 (inactive) and 1.67 (inactive)
same,log fold change Tl+ flux,F380Y,-0.000678 (inactive)
same,log fold change Tl+ flux,F380Y/beta2Delta,0.00163 (inactive)
same,log fold change Tl+ flux,[13],0.0271 (inactive)
same,log fold change Tl+ flux,R275C,0.00664 (inactive)
same,log fold change Tl+ flux,R275C/beta1,-0.0305 (inactive)
same,log fold change Tl+ flux,R275C/beta2Delta,-0.0267 (inactive)
COc1ccc(/C=C/C(=O)Nc2ccccc2C(=O)O)cc1OC,parasite load remaining,[14],13.7% (inactive) and 10.8% (inactive) and 12.8% (inactive)
same,viability,[14],99.2% and 76.6% and 140%
same,fluorescence ratio,[1],1.05 (inactive)
same,inhibition,[2],0.4% (inactive)
same,inhibition,[3],-1.64% (inactive)
same,fluorescence ratio,[4],0.99 (inactive)
same,inhibition,[5],5.84% (inactive)
same,mean signal,[6],225 (inactive)
same,red/green cell ratio (normalised),[7],0.8 (inactive)
same,normalised cell number,[7]; [15],1.21
same,normalised cell number,[7]; [16],0.98
same,z-score,[9]; [21],0.761 (inactive) and 0.318 (inactive)
same,z-score,[9]; [22],-0.0722 and 0.758
same,remaining NAD,[10],10 nM (inactive)
same,z-score,[12],1.34 (inactive) and 0.925 (inactive) and 0.79 (inactive)
same,log fold change Tl+ flux,F380Y,-0.0454 (inactive)
same,log fold change Tl+ flux,F380Y/beta2Delta,-0.0218 (inactive)
same,log fold change Tl+ flux,[13],-0.0322 (inactive)
same,log fold change Tl+ flux,R275C,-0.0585 (inactive)
same,log fold change Tl+ flux,R275C/beta1,-0.0786 (inactive)
same,log fold change Tl+ flux,R275C/beta2Delta,0.0483 (inactive)
CC(C)NCC(O)COc1cccc2ccccc12 (stereo not given),fluorescence ratio,[1],1.01 (inactive)
same,inhibition,[2],-8.64% (inactive)
same,inhibition,[3],2.57% (inactive)
same,fluorescence ratio,[4],0.93 (inactive)
same,inhibition,[5],13.6% (inactive)
same,mean signal,[6],249 (inactive)
same,red/green cell ratio (normalised),[7],1.4 (inactive)
same,normalised cell number,[7]; [15],0.94
same,normalised cell number,[7]; [16],1.31
same,remaining NAD,[10],10 nM (inactive)
same,luciferase signal,[11],48 AU (inactive)
same,log fold change Tl+ flux,F380Y,0.0569 (inactive)
same,log fold change Tl+ flux,F380Y/beta2Delta,0.058 (inactive)
same,log fold change Tl+ flux,[13],-0.019 (inactive)
same,log fold change Tl+ flux,R275C,-0.0109 (inactive)
same,log fold change Tl+ flux,R275C/beta1,0.0491 (inactive)
same,log fold change Tl+ flux,R275C/beta2Delta,0.188 (active)
O=c1ccc2ccc(O)c(O)c2o1,inhibition,[5],2.02% (inactive)
same,fold change,[8]; [17],0.898 (inactive) and 0.94 (inactive)
same,fold change,[8]; [18],1.4 and 0.597
same,cell count,[8]; [19],7930 and 10100
same,cell count,[8]; [20],8840 and 10800
same,z-score,[9]; [21],-0.407 (inactive)
same,z-score,[9]; [22],0.783
same,luciferase signal,[11],64 AU (inactive)
same,z-score,[12],-0.93 (inactive)
CC(C(=O)O)c1ccc(-c2ccccc2)c(F)c1 (stereo not given),fluorescence ratio,[1],0.95 (inactive) and 0.99 (inactive)
same,inhibition,[2],-2.77% (inactive) and -3.18% (inactive)
same,inhibition,[3],6.83% (inactive) and 0.29% (inactive)
same,fluorescence ratio,[4],0.9 (inactive) and 0.98 (inactive)
same,inhibition,[5],19% (inactive)
same,mean signal,[6],239 (inactive)
same,red/green cell ratio (normalised),[7],1.1 (inactive)
same,normalised cell number,[7]; [15],1.07
same,normalised cell number,[7]; [16],1.18
same,z-score,[9]; [21],-0.289 (inactive) and 0.565 (inactive) and 0.434 (inactive)
same,z-score,[9]; [22],1.18 and -0.0179 and 1.37
same,remaining NAD,[10],10 nM (inactive)
same,luciferase signal,[11],40 AU (inactive)
same,log fold change Tl+ flux,F380Y,0.0247 (inactive)
same,log fold change Tl+ flux,F380Y/beta2Delta,-0.00435 (inactive)
same,log fold change Tl+ flux,[13],0.0464 (inactive)
same,log fold change Tl+ flux,R275C,-0.0123 (inactive)
same,log fold change Tl+ flux,R275C/beta1,0.0432 (inactive)
same,log fold change Tl+ flux,R275C/beta2Delta,0.0621 (inactive)
CCCCC(=O)N(Cc1ccc(-c2ccccc2-c2nn[nH]n2)cc1)[C@H](C(=O)O)C(C)C,parasite load remaining,[14],147% (inactive) and 47.5% (inactive) and 92.3% (inactive)
same,viability,[14],89.7% and 98.7% and 73.8%
same,fluorescence ratio,[1],1.07 (inactive)
same,inhibition,[2],4.36% (inactive)
same,inhibition,[3],4.52% (inactive)
same,fluorescence ratio,[4],1.05 (inactive)
same,inhibition,[5],-2.51% (inactive)
same,mean signal,[6],250 (inactive)
same,red/green cell ratio (normalised),[7],1.14 (inactive)
same,normalised cell number,[7]; [15],1.14
same,normalised cell number,[7]; [16],1.3
same,fold change,[8]; [17],0.954 (inactive) and 0.853 (inactive)
same,fold change,[8]; [18],0.477 and 2.43
same,cell count,[8]; [19],8040 and 10600
same,cell count,[8]; [20],8430 and 12500
same,z-score,[9]; [21],0.123 (inactive) and -0.397 (inactive)
same,z-score,[9]; [22],0.0466 and -1.21
same,remaining NAD,[10],10 nM (inactive)
same,luciferase signal,[11],56 AU (inactive)
same,log fold change Tl+ flux,F380Y,0.0751 (inactive)
same,log fold change Tl+ flux,F380Y/beta2Delta,0.0113 (inactive)
same,log fold change Tl+ flux,[13],0.0422 (inactive)
same,log fold change Tl+ flux,R275C,-0.0315 (inactive)
same,log fold change Tl+ flux,R275C/beta1,0.0112 (inactive)
same,log fold change Tl+ flux,R275C/beta2Delta,0.014 (inactive)
